Compound activity (PubChem BioAssay)
The list is not random: actives were taken first. Their share in the collection is about 12%.
HP1b chromo inh – blocks HP1-beta chromodomain binding to methylated histone tails; AlphaScreen HP1-beta / biotin-H3K9me3 peptide binding; Potency, µM (doses to about 114 µM), for the others: at the top dose activity change, negative = inhibition, most hits filed as inhibitors; actives 0.56% (n = 390,000); note: nearly all actives have a fitted effect of over 70% in size
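HP1-beta protein (50 nM final) preincubated 30 min at room temperature with biotinylated H3(1-18)K9me3 peptide (50 nM) in PBS pH 7.4, 0.01% Tween-20, then compound added for 30 min. AlphaScreen streptavidin donor/nickel chelate acceptor beads (10 ug/mL final), 30 min dark, luminescence read.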
G9a inh – inhibitors of human histone lysine methyltransferase G9a; Q96KQ7; G9a H3K9 monomethylation, AlphaScreen, 2 h; Potency, µM (series often up to 102 µM), inactives show at the highest dose activity, negative = inhibition, hits mostly inhibitors; actives 8.8% (n = 350,000); AID 504332; note: % is set by controls: 0 for no effect and ±100 for the full control effect; nearly all actives have a fitted effect of over 75% in size
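Chemiluminescent proximity detection of H3K9 monomethylation, read after 10 min bead incubation in the dark. Reaction: 20 nM G9a, 500 nM biotin-H3K9 peptide, 20 uM SAM cofactor, 2 h, room temperature, following 15 min enzyme-compound preincubation.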
BAZ2B inh – blocks human BAZ2B. Q9UIF8. AlphaScreen BAZ2B-H3K14Ac peptide displacement. Potency, µM (doses to about 114 µM), inactives show at the top dose activity change, negative = inhibition, most hits filed as inhibitors. actives 4.4% (n = 360,000). AID 504333; note: % is set by controls: 0 for no effect and ±100 for the full control effect; nearly all actives have a fitted effect of over 60% in size
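Complex of BAZ2B and biotin-H3K14Ac (50 nM apiece) forms over 30 min at RT, then faces library compounds up to 110 uM for another 30 min; AlphaScreen beads added, 20 min dark incubation, luminescence read.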
JMJD2A Tudor – JMJD2A Tudor domain (human) inhibition | O75164 | AlphaScreen JMJD2A-Tudor / H3K4me3 peptide binding | Potency, µM (series often up to 114 µM), inactives show top-dose activity change, negative = inhibition, usual class: inhibitors | actives 4.4% (n = 390,000) | AID 504339; note: % is set by controls: 0 for no effect and ±100 for the full control effect; nearly all actives have a fitted effect of over 50% in size
Sfp inh – inhibitors of Bacillus subtilis Sfp phosphopantetheinyl transferase; Q9F4F7; Biochemical Sfp PPTase activity, qHTS; Potency, µM, without a hit: largest response in the series, negative = inhibition, usual class: inhibitors; actives 3.5% (n = 310,000);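 note: the enzyme is Sfp with the accession as filed and its product quenches rhodamine fluorescence; 0% = enzyme reaction without inhibitor and -100% = no enzyme wells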
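Reaction rates are the 30-min fluorescence difference (ex 525, em 598 nm) in wells containing 15 nM Sfp, 5 uM rhodamine-CoA and 12.5 uM BHQ-2-YbbR at pH 7.6 with 10 mM MgCl2.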
Numbers without * were called inactive; ? = inconclusive; nt = no result shown; [ ] = another dose, or the depositor's remark. Calls come from the whole dose curve; as a rule, active = well fitted curve in the direction sought with a large enough effect; inconclusive = small, poorly fitted or top-dose-only effect, or another doubt; inactive = no such curve, though single readings can be large; an effect the other way counts as inactive or inconclusive. Potency is the fitted concentration of half-maximal effect.

SMILES | HP1b chromo inh | G9a inh | BAZ2B inh | JMJD2A Tudor | Sfp inh
COc1cccc(OCCCn2c(-c3ccc(Cl)cc3)nc3ccccc3c2=O)c1 | 111% | 53%[59 µM] | 71% | 53% | nt
Cc1ccc2c(c1)-c1c(cnn1CC(=O)N1CCN(c3cc(C)ccc3C)CC1)CO2 | 10% | -1%[59 µM] | -1% | -14% | nt
CCOc1ccc(/C=C2\SC(=S)N(CCC(=O)Nc3cccc(C(=O)O)c3)C2=O)cc1 | ? | 79µM* | 50µM* | 35µM* | -6%
Cc1cc(C)nc(NS(=O)(=O)c2ccc(NC(=O)c3ccc(S(=O)(=O)N4CC(C)OC(C)C4)cc3)cc2)n1 (configuration not stated) | 22% | 8.9µM* | 4% | -12% | -6%
O=C(Nc1nnc(SCCC2OCCO2)s1)C1CC(=O)N(c2ccccc2)C1 (configuration not stated) | 31% | 22µM* | -24% | -14% | -17%
COc1cc(C(=O)N/N=C(\C)c2ccccn2)cc(OC)c1OC | 20% | 63% | -17% | -19% | 6%
O=[N+]([O-])c1cccc(-c2ccc(CN3CCN(c4ccccc4)CC3)o2)c1 | ? | 40µM* | 45µM* | 35µM* | ?
NC(C(=O)NC1C(=O)N2C(C(=O)O)=C(Cl)CSC12)c1ccccc1 (configuration not stated) | nt | nt | nt | nt | -84%
Cc1nc(-c2ccc(F)cc2)sc1CCNC(=O)Cc1ccc(F)cc1 | 20%[57 µM] | -4%[59 µM] | 0% | -25% | nt
CCOC(=O)c1c(NC(=O)C2=C(C)NC(=S)NC2c2ccccc2C(F)(F)F)sc(C)c1C (configuration not stated) | -8% | 21%[59 µM] | -27% | -17% | 16µM*
CCc1cccc(NC(=O)CSc2nncn3c2cc2sccc23)c1 | 25% | -9%[59 µM] | -27% | -14% | nt
COc1cc(C)c2c(c1C=O)Oc1c(c(C)c(O)c3c1C(O)OC3=O)OC2=O (configuration not stated) | -35% | ? | 79µM* | 79µM* | ?
CCOC(=O)CN1C(=O)S/C(=C/c2ccco2)C1=O | 24% | ? | ? | 3% | 28%
C=CCN1C(=O)c2ccc(C(=O)N(C)Cc3ccc(C)o3)cc2C1=O | 26% | -11%[2.33 µM] | -26% | -12% | nt
COc1cc2c(cc1OC)C(c1ccc(O)cc1)NCC2 (configuration not stated) | 26% | 18% | -16% | -5% | 12%
COC(=O)c1ccc(Cn2ncc3c4sc(C)cc4n(C)c3c2=O)cc1 | nt | nt | nt | -16% | nt
COc1ccc(NC(=O)CCCn2c(=O)c3sccc3n(Cc3ccc(C)cc3C)c2=O)cc1 | 35% | 15% | 8% | 6% | 50µM*
COc1ccc(C2C3C=CCC(C)C3C(=O)N2Cc2ccccc2)cc1Cl (configuration not stated) | 22% | nt | nt | -10% | -15%
CN(C(=O)c1ccc(NC(=O)C2CCN(C(=O)OC(C)(C)C)CC2)cc1)C1CCC1 | 29% | nt | nt | 4% | nt
COc1ccc(C)cc1NC(=O)CN1C(=O)C(=O)N(C2CCCC2)C1=O | 21% | -78%[59 µM] | 5% | -2% | nt
Cc1ccc(S(=O)(=O)NC(=NC(C)C)c2ccccc2)cc1 | 28% | 15%[0.501 µM] | 10% | -17% | 3%
CCOC(=O)Nc1ccc2c(c1)N(C(=O)CN(CC)CC)c1ccccc1CC2 | 15% | nt | 3% | -11% | 0%
COc1ccc(CCN2CC(C(=O)N(C)Cc3ccc(C)o3)CCC2=O)cc1 (configuration not stated) | 29% | ? | -10% | -14% | 22µM*
CC(=O)c1cccc(OCc2cc(C(=O)N(C)CCC3CCOCC3)no2)c1 | 35% | 45µM* | -3%[57.1 µM] | 11% | 21%
COc1ccc(C(=O)Nc2ccc(N3CCOCC3)cc2)cc1S(=O)(=O)N1CCOCC1 | 29% | 56µM* | -3% | -7% | nt
